According to the supplement of paper PMC4840960:
Where a name gives a salt, the structure may show the parent alone. ± gives the standard deviation of the averaged measurements.

The compounds below were run on E18 rat cortical neuron-glia co-culture (assay: fiber score / MBP score (myelination specific beyond OL differentiation) (ratio); higher = more myelination-specific MBP alignment). Conditions: 1 µM; treatment time: 8 days (DIV5-DIV13).
Method in brief: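 Primary E18 rat cortical co-cultures (papain-dissociated, 20,000 cells/well on poly-d-lysine/laminin 96-well plates) received library compounds at 1 or 5 µM in myelination medium from DIV5 to DIV13. Cells were fixed in 4 % paraformaldehyde and immunostained for MBP and Olig2 with DAPI, and four 10X fields per well in duplicate wells were analysed. The read-out is fiber score (continuous MBP fiber length per Olig2+ nucleus) divided by MBP score (thresholded MBP area × intensity per Olig2+ nucleus).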
For Cc1nnc2n1-c1ccc(Cl)cc1C(c1ccccc1)=NC2 [Alprazolam], the “fiber score / MBP score” value was 0.628. In the case of CN1C(=O)COc2c(C(=O)NC3CN4CCC3CC4)cc(Cl)cc21 (stereo not given) [Azasetron], the “fiber score / MBP score” value is reported as 0.754. In the case of CC[C@@H]1C=CC=CC[C@H](C)[C@@H](O)[C@@H](C)C(=O)[C@H](C)[C@@H](O)[C@H](C)C(=O)[C@H](C)[C@@H](O)[C@H](C)C=CC(=O)O[C@H]2[C@@H](C)[C@@H](CC1)O[C@@]1(CC[C@@H](C)[C@@H](C[C@H](C)O)O1)[C@@H]2C [Oligomycin C], the “fiber score / MBP score” value is reported as 0.799. For CC(C)N(CCC(C(N)=O)(c1ccccc1)c1ccccn1)C(C)C (stereo not given) [Disopyramide], the “fiber score / MBP score” value was 0.453. For COc1ccc(C(CN(C)C)C2(O)CCCCC2)cc1 (stereo not given) [Venlafaxine], the “fiber score / MBP score” value was 0.576. With C[C@]12CC[C@H]3[C@@H](CCC4=CC(=O)CC[C@@H]43)[C@@H]1CC[C@@H]2O [Nandrolone] the “fiber score / MBP score” value was 0.984. CN1[C@@H]2C[C@@H](OC(=O)[C@H](CO)c3ccccc3)C[C@H]1[C@@H]1O[C@@H]12 [Scopolamine hydrobromide] was tested, and the “fiber score / MBP score” value was 0.649. In the case of C[C@H]1CCC[C@H](O)CCCCCc2cc(O)cc(O)c2C(=O)O1 [Zeranol], the “fiber score / MBP score” value is reported as 0.788. C[C@]12CC[C@H](O)CC1=CC[C@@H]1[C@@H]2CC[C@]2(C)C(=O)CC[C@@H]12 [Dehydroepiandrosterone] was tested, and the “fiber score / MBP score” value was 1.25. O=C(O)CCCc1ccc(N(CCCl)CCCl)cc1 [Chlorambucil] was tested, and the “fiber score / MBP score” value was 0.893. For c1cncc([C@@H]2CCCN2)c1 [Nornicotine], the “fiber score / MBP score” value was 0.765. With CN1C(=O)CN=C(c2ccccc2)c2cc(Cl)ccc21 [Diazepam] the “fiber score / MBP score” value was 0.832. For c1ccc(Cn2ccnc2)cc1 [1-Benzylimidazole], the “fiber score / MBP score” value was 0.664.

Same assay, conditions: 5 µM; treatment time: 8 days (DIV5-DIV13)
In the case of CCC(COC(=O)c1cc(OC)c(OC)c(OC)c1)(c1ccccc1)N(C)C (stereo not given) [Trimebutine], the “fiber score / MBP score” value is reported as 0.297. With CN1C(=O)CN=C(c2ccccc2)c2cc([N+](=O)[O-])ccc21 [Nimetazepam] the “fiber score / MBP score” value was 0.878. For CC(C)CC(N(C)C)C1(c2ccc(Cl)cc2)CCC1 (stereo not given) [Sibutramine], the “fiber score / MBP score” value was 1.02 ± 0.064. In the case of COC(=O)N1CCN(C(=O)Cc2ccc(Cl)c(Cl)c2)C(CN2CCCC2)C1 (stereo not given), the “fiber score / MBP score” value is reported as 0.389. For CC(=O)O[C@H]1C[C@@H]2CC[C@@H]3[C@H](CC[C@@]4(C)[C@H]3C[C@H]([N+]3(C)CCCCC3)[C@@H]4OC(C)=O)[C@@]2(C)C[C@@H]1[N+]1(C)CCCCC1 [Pancuronium], the “fiber score / MBP score” value was 1.04. With c1ccc2c(c1)Nc1ccccc1S2 [Phenothiazine] the “fiber score / MBP score” value was 0.89. In the case of O=P1(N(CCCl)CCCl)NCCCO1 (stereo not given) [Cyclophosphamide], the “fiber score / MBP score” value is reported as 0.547. For CCN(CC)CCOC(=O)C(O)(c1ccccc1)c1ccccc1 [Benactyzine], the “fiber score / MBP score” value was 1.2. In the case of CCN(C(C)=O)c1cccc(-c2ccnc3c(C#N)cnn23)c1 [Zaleplon], the “fiber score / MBP score” value is reported as 1.2. With O=C1Nc2ccc(Cl)cc2C(c2ccccc2Cl)=NC1O (stereo not given) [Lorazepam] the “fiber score / MBP score” value was 1.13. With COc1ccc2[nH]cc(CCN)c2c1 [5-Methoxytryptamine] the “fiber score / MBP score” value was 0.737. With C[C@]12CC[C@H]3[C@@H](CCC4=CC(=O)CC[C@@]43C)[C@@H]1CC[C@@H]2O [Testosterone] the “fiber score / MBP score” value was 0.928 ± 0.1. With O[C@@H]1CCCC[C@H]1N1CCC(c2ccccc2)CC1 (racemic) [Vesamicol] the “fiber score / MBP score” value was 0.361. CC(C)(O)[C@@H]1[C@H]2OC(=O)[C@@H]1[C@]1(O)C[C@H]3O[C@]34C(=O)O[C@H]2[C@]14C [Picrotin] was tested, and the “fiber score / MBP score” value was 0.797. With Cc1nnc2n1-c1ccc(Cl)cc1C(c1ccccc1)=NC2 [Alprazolam] the “fiber score / MBP score” value was 0.823. For CN1C(=O)COc2c(C(=O)NC3CN4CCC3CC4)cc(Cl)cc21 (stereo not given) [Azasetron], the “fiber score / MBP score” value was 0.901. With CC[C@@H]1C=CC=CC[C@H](C)[C@@H](O)[C@@H](C)C(=O)[C@H](C)[C@@H](O)[C@H](C)C(=O)[C@H](C)[C@@H](O)[C@H](C)C=CC(=O)O[C@H]2[C@@H](C)[C@@H](CC1)O[C@@]1(CC[C@@H](C)[C@@H](C[C@H](C)O)O1)[C@@H]2C [Oligomycin C] the “fiber score / MBP score” value was 1.11. In the case of CC(C)N(CCC(C(N)=O)(c1ccccc1)c1ccccn1)C(C)C (stereo not given) [Disopyramide], the “fiber score / MBP score” value is reported as 0.371. COc1ccc(C(CN(C)C)C2(O)CCCCC2)cc1 (stereo not given) [Venlafaxine] was tested, and the “fiber score / MBP score” value was 1.02. In the case of C[C@]12CC[C@H]3[C@@H](CCC4=CC(=O)CC[C@@H]43)[C@@H]1CC[C@@H]2O [Nandrolone], the “fiber score / MBP score” value is reported as 0.883. In the case of CN1[C@@H]2C[C@@H](OC(=O)[C@H](CO)c3ccccc3)C[C@H]1[C@@H]1O[C@@H]12 [Scopolamine hydrobromide], the “fiber score / MBP score” value is reported as 0.821. For C[C@H]1CCC[C@H](O)CCCCCc2cc(O)cc(O)c2C(=O)O1 [Zeranol], the “fiber score / MBP score” value was 0.876. In the case of C[C@]12CC[C@H](O)CC1=CC[C@@H]1[C@@H]2CC[C@]2(C)C(=O)CC[C@@H]12 [Dehydroepiandrosterone], the “fiber score / MBP score” value is reported as 0.965. For O=C(O)CCCc1ccc(N(CCCl)CCCl)cc1 [Chlorambucil], the “fiber score / MBP score” value was 0.615. With c1cncc([C@@H]2CCCN2)c1 [Nornicotine] the “fiber score / MBP score” value was 0.836. With CN1C(=O)CN=C(c2ccccc2)c2cc(Cl)ccc21 [Diazepam] the “fiber score / MBP score” value was 0.879. c1ccc(Cn2ccnc2)cc1 [1-Benzylimidazole] was tested, and the “fiber score / MBP score” value was 0.942.
